TGFb SMAD3 inh = blocks TGF-b signaling; HepG2 CAGA-GFP TGF-b/SMAD3 reporter, GFP fluorescence, 18 h; TGF-beta stimulated, 500 pg/mL final; Potency, µM (highest dose often 46.1 µM), for inactives: top-dose activity, negative = inhibition, actives largely listed as inhibitors; actives 1.2% (n = 410,000); AID 588855; further: potency means the concentration at half of the fitted maximal effect; on the % scale 0 is the no-effect control and ±100 the full control effect; nearly all actives have a fitted effect of over 65% in size
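HEPG2 CAGA-GFP cells (1000/well, DMEM with 1% FBS) were pre-incubated 2 h at 37 degrees C, given compound by pin tool, then stimulated with TGF-beta at 500 pg/mL final for 18 h before per-cell GFP fluorescence imaging.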
S-ASM inh = inhibitors of human secretory acid sphingomyelinase; P17405; placental ASM, HMU-PC fluorogenic substrate, 60 min; Potency, µM (top dose mostly 57.5 µM), for inactives: top-dose activity change, negative = inhibition, most hits filed as inhibitors; actives 0.006% (n = 340,000); further: potency means the concentration at half of the fitted maximal effect
Target sequence (P17405 47-631 limits assumed): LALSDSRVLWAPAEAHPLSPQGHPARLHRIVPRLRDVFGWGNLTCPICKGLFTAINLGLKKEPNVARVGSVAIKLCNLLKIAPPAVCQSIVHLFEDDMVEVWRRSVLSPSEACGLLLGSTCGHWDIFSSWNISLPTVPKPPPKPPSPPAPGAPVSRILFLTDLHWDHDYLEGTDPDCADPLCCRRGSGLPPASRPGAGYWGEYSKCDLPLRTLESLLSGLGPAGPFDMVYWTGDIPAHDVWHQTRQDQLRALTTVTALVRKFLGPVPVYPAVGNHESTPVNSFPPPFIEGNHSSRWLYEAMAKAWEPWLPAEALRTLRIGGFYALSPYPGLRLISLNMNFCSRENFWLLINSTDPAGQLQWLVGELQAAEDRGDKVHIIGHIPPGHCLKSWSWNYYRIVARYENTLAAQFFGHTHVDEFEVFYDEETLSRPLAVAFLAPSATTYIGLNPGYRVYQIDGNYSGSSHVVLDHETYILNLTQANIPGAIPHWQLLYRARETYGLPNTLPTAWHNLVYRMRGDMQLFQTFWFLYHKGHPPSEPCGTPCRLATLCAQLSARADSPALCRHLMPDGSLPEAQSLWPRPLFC
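Fluorogenic HMU-PC substrate (9 uM final) is turned over by placental ASM in 60 min at 37 C after a 10 min compound preincubation. Reaction ended by alkaline stop (pH 10), with fluorescence read at 386/447 nm.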
HepG2 tox-1 = HepG2 cytotoxicity, counter-screen for TGF-b inhibitors; HepG2 CAGA-GFP viability, ATP luminescence, 18 h; Potency, µM (doses to about 46.1 µM), for the others: at the highest dose activity change, negative = cytotoxicity, hits mostly cytotoxic; actives 0.76% (n = 410,000); AID 588856; further: potency means the concentration at half of the fitted maximal effect
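CellTiter-Glo luminescence gave cytotoxicity after 18 hours at 37 degrees C. The cells were HepG2 CAGA-GFP in 1% FBS DMEM, stimulated with 500 pg/mL TGF-beta after compound addition. %Activity was normalised to no-cell wells (complete cell-killing) and DMSO (no toxicity), and curves were fitted and classified.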
DT40 TDP1 CPT = DT40-hTDP1 cell growth loss with CPT | Potency, µM (doses to about 46.2 µM), without a hit: at the highest dose activity change, negative = growth inhibition, actives largely listed as inhibitors | chicken DT40 Tdp1-/-;hTDP1 cells + 20 nM CPT, ATP luminescence, 48 h | AID 686979 | actives 12% (n = 420,000); further: potency means the concentration at half of the fitted maximal effect; on the % scale 0 is the no-effect control and ±100 the full control effect; nearly all actives have a fitted effect of over 55% in size
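Chicken DT40 Tdp1-/- cells complemented with human TDP1, 400 cells/well, exposed to compounds plus 20 nM camptothecin for at least 48 h at 37 C; viability read as ATP content by CellTiter-Glo luminescence.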
IL1B secr inh = inflammasome signaling inhibition, IL-1 beta readout. THP-1 LPS/ATP IL-1B secretion, AlphaLISA, 16 h; hits give low values. activity change, % at 57.5 µM. actives 4.7% (n = 360,000); in the data active means activity change below about -50%; inconclusive means mostly about -30% to -49%; further: on the % scale 0 is the no-effect control and ±100 the full control effect
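Secreted IL-1B measured by AlphaLISA bead assay after 16 h compound exposure of THP-1 cells; compounds (final up to 57.5 uM) added 1 h before LPS (250 ng/mL) and ATP (1.25 mM) stimulation; lower signal means less secretion.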
DT40 TDP1 no CPT = qHTS for Inhibitors of human tyrosyl-DNA phosphodiesterase 1 (TDP1): qHTS in cells in absence of CPT; DT40 Tdp1-/- hTDP1 cells, no CPT, ATP luminescence, 48 h; Potency, µM (titrated, usually from 46.2 µM), for the others: at the highest dose activity change, negative = growth inhibition, hits mostly inhibitors; actives 15% (n = 420,000); further: potency means the concentration at half of the fitted maximal effect; on the % scale 0 is the no-effect control and ±100 the full control effect; nearly all actives have a fitted effect of over 55% in size
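Growth of hTDP1-complemented DT40 Tdp1-knockout cells is measured by ATP luminescence after at least 48 hr compound exposure at 37 °C, with DMSO substituting for the 20 nM CPT used in the parallel screen.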
TGFb CAGA inh = confirmation of TGF-b signaling inhibitors in HepG2 reporter cells; shares compounds with TGFb SMAD3 inh; HepG2 CAGA-GFP TGF-b reporter, GFP fluorescence, 18 h; cells stimulated with TGF-beta, 500 pg/mL; Potency, µM (titrated, usually from 46.1 µM), without a hit: top-dose activity, negative = inhibition, hits mostly inhibitors; actives 63% (n = 1,600); AID 720534; further: potency means the concentration at half of the fitted maximal effect; on the % scale 0 is the no-effect control and ±100 the full control effect; nearly all actives have a fitted effect of over 65% in size
HepG2 tox-2 = HepG2 cytotoxicity, TGF-b inhibitor counterscreen; shares compounds with TGFb SMAD3 inh; HepG2 CAGA-GFP viability, ATP luminescence, 18 h; cells stimulated with TGF-beta, 500 pg/mL; Potency, µM (top dose mostly 46.1 µM), without a hit: top-dose activity, negative = cytotoxicity, hits mostly inhibitors; actives 27% (n = 1,600); AID 720535; further: potency means the concentration at half of the fitted maximal effect; on the % scale 0 is the no-effect control and ±100 the full control effect; nearly all actives have a fitted effect of over 70% in size
CCL64 TGFb inh = blocks TGF-b signaling in CCL64 reporter cells; shares compounds with TGFb SMAD3 inh; CCL64 CAGA-GFP reporter, TGF-b stimulated, GFP fluorescence, 18 h; Potency, µM (top dose mostly 46.1 µM), without a hit: at the top dose activity, negative = inhibition, actives largely listed as inhibitors; actives 41% (n = 1,600); AID 720536; further: potency means the concentration at half of the fitted maximal effect; nearly all actives have a fitted effect of over 65% in size
TGFb COP inh = validation of TGF-b inhibitors in HepG2 COP promoter reporter; actives 3% (n = 1,600); Potency, µM (top dose mostly 46.1 µM), for the others: at the top dose activity, negative = inhibition, usual class: inhibitors; HepG2 COP-GFP TGF-b reporter, GFP fluorescence, 18 h; cells stimulated by added recombinant TGF-beta; shares compounds with TGFb SMAD3 inh; further: potency means the concentration at half of the fitted maximal effect; nearly all actives have a fitted effect of over 70% in size
* = called active by the depositor; ? = inconclusive; . = not tested or not shown. An excerpt weighted towards active compounds, which were near 19% of everything screened. Unless noted, the call rests on the fitted dose curve; in most records, active means well fitted curve in the direction sought with a large enough effect; inconclusive means small, poorly fitted or top-dose-only effect, or another doubt; inactive means no such curve, though single readings can be large; an effect the other way counts as inactive or inconclusive.

SMILES	TGFb SMAD3 inh	S-ASM inh	HepG2 tox-1	DT40 TDP1 CPT	IL1B secr inh	DT40 TDP1 no CPT	TGFb CAGA inh	HepG2 tox-2	CCL64 TGFb inh	TGFb COP inh
CN(C)CCNC(=O)c1cccc2[nH]c(-c3ccncc3)nc12	10µM*	18%	-41%	13µM*	-82*	13µM*	16µM*	21µM*	13µM*	21%
CCOC(=O)C1CCCCN1Cc1ccc(-c2ccccc2)cc1 (stereo not drawn)	1%	2%	-1%	?	8	?	.	.	.	.
O=C(c1ccc(NS(=O)(=O)c2ccc(F)cc2)cc1)N1CCC1	-19%	3%	3%	-9%	9	-5%	.	.	.	.
COc1ccccc1-n1cc([C@@H]2C[C@H]3CN(c4ccccc4)C(=O)[C@]34CCCN24)cn1	5µM*	1%	0%	-7%	-78*	3%	0.73µM*	?	5.2µM*	27%
CCCOc1ccccc1N/C(=N/c1nc(C)cc(C)n1)NC(=O)COc1ccc(OC)cc1	10µM*	-21%	-7%	21µM*	?	16µM*	13µM*	-27%	?	24%
O=C(NC1CCCC(C(F)(F)F)C1)c1ccc([N+](=O)[O-])o1 (stereo not drawn)	10µM*	-1%	16µM*	?	-98*	18µM*	7.3µM*	23µM*	?	?
COc1cc(/C=C(\C#N)C(=O)c2c[nH]c3ccccc23)cc(OC)c1O	32%	-11%	-2%	-9%	30	-5%	.	.	.	.
OC(COc1ccccc1)CN1CCN(Cc2ccc3c(c2)OCO3)CC1 (stereo not drawn)	0%	4%	0%	9%	30	-16%	.	.	.	.
Cc1cccc(NS(=O)(=O)c2ccc(C)c(C(=O)NC3CCN(Cc4ccccc4)CC3)c2)c1	10µM*	4%	-16%	?	-21	?	?	-28%	?	5%
Cc1nnc(NC(=O)c2nc(SC(C)C)ncc2Cl)s1	2%	.	-56%	-19%	.	-8%	.	.	.	.
COc1cccc(Oc2nc(C)nc3c2oc2ccccc23)c1	-21%	.	-26%	-21%	.	?	.	.	.	.
CCOC(=O)c1c(C)[nH]c(C)c1S(=O)(=O)N(C)CC(=O)Nc1ccc(CC)cc1	?	.	-19%	-27%	.	-20%	.	.	.	.
COc1cc(Cl)ccc1OCc1cc(C(=O)N(C)Cc2cccc3cnccc23)no1	11µM*	.	-39%	15µM*	-64*	12µM*	15µM*	?	?	14%
CC(=O)N1CCc2c(sc(NC(=O)c3ccc([N+](=O)[O-])o3)c2C(N)=O)C1	3.5µM*	.	-91%	3.7µM*	-80*	7.3µM*	4.6µM*	5.8µM*	?	?
O=C(Nc1cccc(C(F)(F)F)c1)Nc1ccc(N2CCCC2)c(S(=O)(=O)Nc2ccccc2Cl)c1	2.8µM*	-8%	-56%	3.3µM*	-71*	2.9µM*	4.1µM*	9.2µM*	5.2µM*	100%
OC(COC(c1ccccc1)c1ccccc1)CN1CCN(c2cccc(Cl)c2)CC1 (stereo not drawn)	16µM*	-8%	-13%	21µM*	?	?	18µM*	?	?	41%
COc1ccc(C(=O)C(CCC(CNC(C)(C)C)C(=O)c2ccc(OC)cc2)CNC(C)(C)C)cc1 (stereo not drawn)	7.1µM*	-3%	-81%	5.2µM*	-101*	5.2µM*	?	18µM*	4.1µM*	?
Cc1ccc(N(C)C(=O)Cn2nc(Cc3ccncc3)c3ccccc3c2=O)cc1C	?	.	-31%	-27%	.	-25%	.	.	.	.
CCOC(=O)C1=C(CC)Nc2ccccc2N=C1NC(=O)Nc1ccc(Cl)c(Cl)c1	7.1µM*	-16%	-36%	2.9µM*	-74*	2.6µM*	18µM*	?	6.5µM*	81%
Cc1ccc(NC(=O)CS(=O)CC(=O)NC(C)CCc2ccco2)cc1Cl (stereo not drawn)	0%	4%	-3%	-17%	0	?	.	.	.	.
Cn1c(=NC(=O)c2ccc(S(=O)(=O)N3CCCc4ccccc43)cc2)sc2cc(S(C)(=O)=O)ccc21	-4%	1%	3%	-3%	-17	-12%	.	.	.	.
COc1ccc(C(=O)CSc2cc(C)nc(SCC(=O)c3ccc(C)cc3)n2)cc1	?	-2%	-2%	-21%	28	-27%	?	0%	0%	0%
CCOc1ccc2nc3cc(NCc4ccc(OC)cc4)ccc3c(N)c2c1	7.9µM*	113%	10µM*	15µM*	-9	21µM*	3.3µM*	7.3µM*	?	45%
COc1ccc(-c2noc(CCC(=O)N(C)c3cc(Cl)ccc3OC)n2)cc1	-23%	.	-20%	?	.	-29%	.	.	.	.
